# A selection: hits, their analogues and other compounds. The true share with any hit is near 3.1%.
# FadD28 binding – M. tuberculosis FadD28 bisubstrate binding inhibition; FadD28 bisubstrate probe binding, fluorescence polarization; inhibition, % at 12.5 µM; 360,000 tested, 0.22% active; in the data active = inhibition above about 8.5%, passing the limit was not always enough
# BioA inh – BioA (M. tuberculosis) enzyme inhibition | inhibition, % at 9.99 µM | purified M. tuberculosis BioA enzyme, plate reader | 360,000 tested, 0.096% active; in the data active = inhibition above about 40%
# 3CLpro inhibitor – SARS-CoV 3CLpro protease inhibition; P0C6X7; recombinant SARS-CoV 3CLpro, quenched FRET peptide cleavage; inhibition, % at 6 µM; 290,000 tested, 0.14% active; in the data active = inhibition above about 12%
# Mtb FBA inh – Mtb fructose-bisphosphate aldolase inhibition; 360,000 tested, 2.3% active; purified M. tuberculosis FBA, fluorescence read-out; inhibition, % at 1 µM
# Target sequence (P9WQA3 whole entry, looked up): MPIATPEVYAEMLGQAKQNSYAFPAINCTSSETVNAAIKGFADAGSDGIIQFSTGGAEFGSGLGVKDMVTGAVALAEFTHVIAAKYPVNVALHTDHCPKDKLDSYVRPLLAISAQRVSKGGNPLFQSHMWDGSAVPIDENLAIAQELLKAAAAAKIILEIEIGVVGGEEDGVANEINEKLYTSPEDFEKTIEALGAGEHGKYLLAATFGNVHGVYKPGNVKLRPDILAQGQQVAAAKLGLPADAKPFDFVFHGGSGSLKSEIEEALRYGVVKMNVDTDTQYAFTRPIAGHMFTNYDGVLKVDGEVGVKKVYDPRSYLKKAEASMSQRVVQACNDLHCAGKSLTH
# GDH-TPI counter-1 – counter-screen for M. tuberculosis FBA inhibitors: GDH-TPI coupled enzymes; GDH-TPI coupled enzyme counterscreen, NADH absorbance; inhibition, % at 4.8 µM; 360,000 tested, 1.2% active; in the data active = inhibition above about 30%
# Mtb FBA confirm – Mtb FBA inhibition, confirmed; inhibition, % at 1 µM; AID 651616; 5,600 tested, 78% active; shares compounds with Mtb FBA inh; purified M. tuberculosis FBA, fluorescence read-out
# GDH-TPI counter-2 – GDH-TPI inhibition counter-screen for FBA inhibitors; AID 652141; inhibition, % at 1 µM; GDH-TPI coupled enzyme counterscreen, fluorescence; shares compounds with Mtb FBA inh; 5,600 tested, 81% active; in the data active = inhibition above about 10%
# GDH-TPI DR – counter-screen for M. tuberculosis FBA inhibitors: GDH-TPI dose response. IC50, µM. GDH-TPI coupled enzyme assay, fluorescence, artifact counterscreen. 170 tested, 79% active. shares compounds with Mtb FBA inh; call rule not given here
# Numbers stand for hits; . = inactive; / = not tested or not shown; + = active, no number. Cut-off read from the data, not from the text of the source, unless noted: active = inhibition above about 27%; inactive = the rest.
SMILES,FadD28 binding,BioA inh,3CLpro inhibitor,Mtb FBA inh,GDH-TPI counter-1,Mtb FBA confirm,GDH-TPI counter-2,others
COc1cc2c(cc1OC)C(C1C(=O)CC(C)CC1=O)N(C(=O)CCl)CC2 (configuration not stated),.,/,.,30.9,.,.,.,GDH-TPI DR=.
CN1C(=O)c2cc(NC(=O)c3cccc(F)c3)ccc2OC[C@H]2O[C@@H](CC(=O)N3CCc4ccccc4C3)CC[C@H]21,/,.,/,/,/,/,/,
COc1ccc(S(=O)(=O)Nc2ccc3c(c2)C(=O)N([C@H](C)CO)C[C@@H](C)[C@H](CN(C)C(=O)C2CCCCC2)OCCCC[C@@H](C)O3)cc1,/,.,/,/,/,/,/,
COc1ccc(-c2ccc3nnc(SCC(N)=O)n3n2)cc1,.,/,.,29,.,85,60,
COc1ccccc1S(=O)(=O)N1C[C@H](O)COC[C@H]2O[C@@H](CC(=O)O)CC[C@@H]21,/,.,/,/,/,/,/,
Cc1c(NCc2cccnc2)cccc1C(=O)O,.,.,.,100.5,.,111.8,100.4,
COC(=O)CNC(=O)COC(=O)c1cc(Cl)cc(Cl)c1N,.,/,.,109.5,.,+,+,
O=C(C[C@H]1C[C@H]2c3cc(NC(=O)c4cccnc4)ccc3O[C@H]2[C@H](CO)O1)NCc1cccc(F)c1,/,.,/,/,/,/,/,
COC(=O)c1cnn2c3c(c(C)nc12)CCCC3,.,.,.,74.3,.,130.2,106.9,
CCOP(=O)(c1ccccc1)c1nc(-c2ccccc2C)oc1NCc1ccccc1 (configuration not stated),.,/,.,.,.,/,/,
Cc1ccc(/C=C/C(=O)Nc2cc(=O)n(C)c(=O)n2C)o1,.,/,.,.,.,/,/,
COc1cc(C(=O)NCCNc2nc3c(C)c(C)ccc3cc2C#N)cc(OC)c1OC,.,.,.,.,.,/,/,
CO[C@H]1CN(C)C(=O)c2cc(C#N)ccc2OCC[C@@H]2CC[C@H](OC)[C@@H](CN(C)C(=O)[C@H]1C)O2,/,.,/,/,/,/,/,
COCCCNC(=O)C[C@H]1C[C@H](C(=O)N2CCCCC2)[C@@]2(C)c3[nH]c4cc(-c5ccco5)ccc4c3CCN2C1=O,.,.,/,27.3,.,68.2,51.7,
CCNc1oc(/C=C/c2ccc(OCC)cc2)nc1C#N,.,.,.,29.4,.,85.6,70.8,
O=C(c1cc2c(s1)-c1ccccc1OC2)N1CCN(c2ccccc2)CC1,.,.,.,.,.,/,/,
C[C@@H]1CN([C@@H](C)CO)C(=O)c2cc(NC(=O)NC3CCCCC3)ccc2O[C@@H](C)CCCCO[C@H]1CN(C)C(=O)Nc1ccccc1,/,.,/,/,/,/,/,
Cc1c(C)c2c(OCC(=O)NCC(O)c3ccccc3)cc3c(c2oc1=O)CCC(C)(C)O3 (configuration not stated),.,.,.,.,.,/,/,
CC1(C(=O)N(CC(=O)NC2CCCC2)Cc2ccccc2)CC(=O)N=C2C=CC=CN21 (configuration not stated),.,.,.,109.2,.,139.6,108.5,
COc1cc(/C=N/NC(=O)c2cc(-c3cccc(Br)c3)nc3ccccc23)cc(OC)c1O,.,/,/,.,.,/,/,
CCOc1ccccc1NCN1C(=O)c2ccccc2C1=O,.,.,/,.,.,/,/,
C[C@H]1CN([C@@H](C)CO)C(=O)c2cc(C3=CCCC3)cnc2O[C@H]1CN(C)C(=O)C1CCC1,/,.,/,/,/,/,/,
N#CCCN(C(=O)COc1ccc(F)cc1Br)c1ccccc1F,.,.,.,28,.,.,.,GDH-TPI DR=.
CN(C)CCCOc1ccc(-c2cccc3nncn23)cn1,.,.,/,43,.,146,120,
CN(C)c1ccc(Cc2ccc(N(C)C)cc2)cc1,.,.,/,.,.,/,/,
SMILES,FadD28 binding,BioA inh,3CLpro inhibitor,Mtb FBA inh,GDH-TPI counter-1,Mtb FBA confirm,GDH-TPI counter-2,others
O=C(Nc1cccc(-c2nc3cc(Cl)ccc3o2)c1)C1CCCO1 (configuration not stated),.,.,.,.,.,/,/,
Cc1ccc(C(=O)N(CC(=O)NC2CCCCC2)c2ccccc2C)s1,.,.,.,.,.,/,/,
Cn1cnc(S(=O)(=O)N[C@H]2C=C[C@H](CC(=O)Nc3ccccc3)O[C@H]2CO)c1,/,.,/,/,/,/,/,
CCCCNC(=O)c1ccc2c(OCC)n(CCCC)nc2c1,.,.,.,65.0,.,93.1,60.9,
Cc1ccc(C2=NN(C(=O)c3cccs3)C(c3ccccc3O)C2)cc1 (configuration not stated),.,/,.,.,.,/,/,
Cn1c(=O)c2cc(NC(=O)NCc3ccc(Cl)cc3Cl)ccc2n1Cc1ccc(F)cc1,.,.,/,89,.,+,165,
O=C(O)CN1C(=O)/C(=C\c2cc(Br)ccc2OCc2ccccc2Cl)SC1=S,.,.,.,.,.,/,/,
COc1ccc(-c2cc3nc4c(c(=O)n3[nH]2)CCC4)cc1,.,/,.,38.4,.,150.8,129.4,
COCCNC(=O)C[C@H]1C[C@@H]2c3cc(NS(C)(=O)=O)ccc3O[C@@H]2[C@@H](CO)O1,/,.,/,/,/,/,/,
Cn1cc(-c2ccc(C(=O)NCc3cccc(Cl)c3)c3occc23)cn1,.,.,/,42,.,.,.,
COc1cc(NS(=O)(=O)c2ccc(NC(C)=O)cc2)nc(OC)n1,.,.,.,.,.,/,/,
Cc1ccc2cc3c(nc2c1)N(c1ccccc1)CC3,.,.,.,47,.,.,.,
COc1ccc(-c2cnc3c(c2)CCC3(C#N)C#N)cc1,.,.,.,58,.,50,33,
C[C@H](CO)N1C[C@H](C)[C@H](CN(C)Cc2ccc(C(=O)Nc3ccccc3N)cc2)Oc2ccc(NC(=O)Cc3cn(C)c4ccccc34)cc2C1=O,/,.,/,/,/,/,/,
Cc1cc(O)ccc1-c1cccc2nccn12,.,.,/,49,.,.,.,
CO[C@@H]1CN(C)C(=O)c2cc(NC(=O)C3CC3)ccc2OC[C@@H](C)N(CCc2ccccc2)C[C@@H]1C,/,.,/,/,/,/,/,
Cc1ccc(C(=O)CC(c2cccs2)S(=O)(=O)c2ccc(C)cc2)cc1 (configuration not stated),.,/,.,102,.,61,29,
CC(C#N)(Nc1ccc(Cl)cc1)c1cccnc1 (configuration not stated),.,.,.,27.5,.,+,+,
COc1ccc(S(=O)(=O)N(C)C[C@H]2Oc3ccc(NS(C)(=O)=O)cc3C(=O)N([C@@H](C)CO)C[C@@H]2C)cc1,/,.,/,/,/,/,/,
CC[C@@]1(O)C(=O)OCc2c1cc1n(c2=O)Cc2cc3c(NC(=O)CN)cccc3nc2-1,.,.,.,66,.,48,36,
COc1cccc(CN2CCCCN3[C@H](C2)[C@H](c2ccc(-c4cccnc4)cc2)[C@@H]3CO)c1,/,.,/,/,/,/,/,

# Compound activity from PubChem.
